For nine compounds, z-score and composite z-score results are on record in PubChem BioAssay.

Assay [1] is described as follows: HepG2 liver cancer cell viability effects, profiling panel, resazurin fluorescence, 24 h, PK04 Diversity Set (AID 1172). The settings on record: higher = more signal.
Assay [2] in a line: basal S. cerevisiae growth modulation, no modifier, primary screen, OD600, strain BY4716, 24 h, basal condition (AID 1173). To be noted: OD600, 24 h, higher = more signal, called active from +8 up or from −8 down.
Assay [3] is described as follows: MM1S myeloma cell viability, profiling panel, resazurin fluorescence, basal, 24 h, PK04 Diversity Set (AID 1174).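 Also: MM1S multiple myeloma cell line.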 The settings on record: higher = more signal, called active from +8 up or from −8 down. A general note: Resazurin is reduced to fluorescent resorufin, in cell work by metabolically active cells.
In assay [4] the target is Dihydroorotate dehydrogenase (quinone), mitochondrial (Plasmodium falciparum (isolate 3D7)) (UniProt Q08210). The assay can be described thus: PfDHODH enzyme inhibitors, primary screen, biochemical, C-terminal His tag, absorbance 600 nm (AID 1175).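 Also: recombinant parasite enzyme with a five histidine tag at its C terminus.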 The settings on record: DCIP absorbance 600 nm, higher = more signal, called active from +8 up or from −8 down.
Chain of Dihydroorotate dehydrogenase (quinone), mitochondrial (Plasmodium falciparum (isolate 3D7)) (Q08210 whole entry, looked up): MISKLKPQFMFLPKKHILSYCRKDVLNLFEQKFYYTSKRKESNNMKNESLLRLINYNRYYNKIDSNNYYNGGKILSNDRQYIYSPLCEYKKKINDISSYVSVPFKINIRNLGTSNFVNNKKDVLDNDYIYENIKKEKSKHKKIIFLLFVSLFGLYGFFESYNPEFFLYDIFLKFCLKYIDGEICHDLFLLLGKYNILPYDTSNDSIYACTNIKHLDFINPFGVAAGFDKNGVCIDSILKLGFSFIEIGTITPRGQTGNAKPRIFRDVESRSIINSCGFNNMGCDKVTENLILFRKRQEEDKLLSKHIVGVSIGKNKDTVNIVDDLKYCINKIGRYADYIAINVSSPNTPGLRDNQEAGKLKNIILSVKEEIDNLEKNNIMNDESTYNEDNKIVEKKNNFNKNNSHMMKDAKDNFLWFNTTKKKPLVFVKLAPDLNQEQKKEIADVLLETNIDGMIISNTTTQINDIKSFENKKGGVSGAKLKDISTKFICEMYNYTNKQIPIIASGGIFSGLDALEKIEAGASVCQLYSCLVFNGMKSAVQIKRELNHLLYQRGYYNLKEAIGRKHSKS
Assay [5] is described as follows: P. aeruginosa biofilm formation inhibitors, primary screen, strain PAO1, LB-PBS medium, absorbance 600 nm (AID 1176). To be noted: P. aeruginosa PAO1 growth/biofilm, A600, 12 h; higher = more signal.
A short description of assay [6]: S. cerevisiae RM11-1a growth modifiers, primary screen, strain RM11-1a, OD600, basal, 24 h (AID 1177).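 Also: cultures grown under basal conditions with no added stressor.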 To be noted: OD600, 24 h, higher = more signal, called active from +8 up or from −8 down.
Assay [7] in a line: E. coli acrAB mutant growth effects, primary screen, E. coli filamentation inducers, strain DRC39, OD650, 24 h (AID 1178).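 Also: growth measured as culture turbidity by optical density at 650 nm.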 To be noted: higher = more signal, called active from +8 up or from −8 down.
Assay [8] is described as follows: E. coli acrAB mutant growth effects, primary screen, E. coli filamentation inducers, strain DRC39, OD650, 48 h (AID 1179).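 Also: screen aims at cell division blockers that make cells filament.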 To be noted: E. coli DRC39 delta-acrAB growth, higher = more signal, called active from +8 up or from −8 down.
Assay [9] is described as follows: RPMI8226 myeloma cell viability, profiling panel, resazurin fluorescence, basal, 24 h, PK04 Diversity Set (AID 1180).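 Also: RPMI8826 multiple myeloma cell line at 5000 cells per well.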 The settings on record: higher = more signal.
Assay [10] concerns the target E3 ubiquitin-protein ligase XIAP (Homo sapiens) (UniProt P98170). The assay can be described thus: XIAP binders, primary screen, biophysical, small-molecule microarray, fluorescence 635 nm (AID 1181).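 Also: score merges 667 nm emission and signal to noise over triplicate slides.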 To be noted: small-molecule microarray binding, higher = more signal.
For assay [11], the system named is XIP peptide (Xip251-270) binding. Nature of the assay: small-molecule binders of XIP peptide, primary screen, biochemical, small-molecule microarray, fluorescence 635/667 nm, 0.1 µg/mL protein (AID 1182). To be noted: fluorescent protein binding, 635 nm, higher = more signal, called active from +8 up or from −8 down.
The subject of a further assay is XIP peptide (Xip251-270). Nature of the assay: small-molecule binders of XIP peptide, primary screen, biochemical, small-molecule microarray, fluorescence 635/667 nm, 0.5 µg/mL protein (AID 1183). To be noted: small-molecule microarray binding, fluorescence 635 nm; higher = more signal.
The nature of assay [12]: Plasmodium falciparum growth inhibition, primary screen, strain 3D7, DAPI fluorescence, 100 nL (AID 1184).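 Also: parasites grown inside human red blood cells in medium with human serum.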 The settings on record: P. falciparum 3D7 growth, 3 d, higher = more signal.
Assay [13] has as its target Homeobox protein Hox-A13 (Mus musculus) (UniProt Q62424). The assay can be described thus: inhibitors of HoxA13-DNA binding, primary screen, biochemical, fluorescence polarization, labeled oligonucleotide (AID 1185). To be noted: 15 min, higher = more signal, called active from +8 up or from −8 down. In general terms: Polarisation of emitted light reports the rotation of a fluorescent probe.

A short description of assay [14]: inhibitors of hydroxyurea-induced Chk1 phosphorylation, primary screen, imaging, HeLa, phospho-Chk1 antibody, percent positive cells (AID 1186). To be noted: hydroxyurea-induced phospho-Chk1 immunofluorescence imaging, higher = more signal.
Assay [15] in a line: inhibitors of hydroxyurea-induced Chk1 phosphorylation, primary screen, imaging, HeLa, phospho-Chk1 nuclear intensity (AID 1187). To be noted: hydroxyurea-induced phospho-Chk1 immunofluorescence imaging, higher = more signal.

Active and inactive are the calls of the source. Unless noted, no rule for the calls is given here.

Chain of Homeobox protein Hox-A13 (Mus musculus) (Q62424 whole entry, looked up): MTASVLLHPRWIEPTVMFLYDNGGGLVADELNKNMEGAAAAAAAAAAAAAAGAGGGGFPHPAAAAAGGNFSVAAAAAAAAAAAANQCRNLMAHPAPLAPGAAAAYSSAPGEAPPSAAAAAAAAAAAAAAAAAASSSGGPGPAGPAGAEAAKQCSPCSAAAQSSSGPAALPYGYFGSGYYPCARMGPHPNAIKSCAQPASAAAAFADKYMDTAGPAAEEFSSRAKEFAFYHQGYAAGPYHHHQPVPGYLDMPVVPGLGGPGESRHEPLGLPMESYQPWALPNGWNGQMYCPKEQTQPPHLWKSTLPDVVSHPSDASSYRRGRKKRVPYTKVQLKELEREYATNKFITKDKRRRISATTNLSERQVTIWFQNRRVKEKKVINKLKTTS
Chain of E3 ubiquitin-protein ligase XIAP (Homo sapiens) (P98170 whole entry, looked up): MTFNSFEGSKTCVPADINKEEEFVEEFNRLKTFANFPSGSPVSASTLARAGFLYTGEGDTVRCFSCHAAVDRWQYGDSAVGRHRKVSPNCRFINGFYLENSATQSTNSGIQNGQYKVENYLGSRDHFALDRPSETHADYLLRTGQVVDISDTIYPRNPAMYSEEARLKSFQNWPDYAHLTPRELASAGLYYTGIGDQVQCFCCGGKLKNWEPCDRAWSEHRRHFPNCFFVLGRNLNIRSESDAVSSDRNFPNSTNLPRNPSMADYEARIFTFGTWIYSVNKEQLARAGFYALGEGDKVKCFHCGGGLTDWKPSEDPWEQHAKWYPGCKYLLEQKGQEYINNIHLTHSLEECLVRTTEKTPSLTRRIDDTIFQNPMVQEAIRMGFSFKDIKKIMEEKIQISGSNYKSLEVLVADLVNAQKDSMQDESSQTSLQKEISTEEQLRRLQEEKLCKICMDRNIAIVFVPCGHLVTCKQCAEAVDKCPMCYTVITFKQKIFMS

Take `CN(C)CCCCNC(=O)[C@H]1C[C@H]2C(=O)NCC(=O)N2[C@H]1c1cccc(OCCO)c1`: the z-score in assay [1] is 1.15; in assay [2] it was 0.425 (inactive); in assay [3] it was 1.59 (inactive); in [5], -0.711 (inactive); in assay [6] it was 1.06 (inactive); in assay [7], 0.779 (inactive). In addition, the z-score in assay [8] is 0.834 (inactive); in assay [9] it was 0.158; in assay [12], 0.256; in assay [13], -1.62 (inactive); in [14] it was -0.46 (inactive); in assay [15], -0.538 (inactive). Further, the composite z-score in assay [4] is -0.0392 (inactive); in assay [10] it was -0.0286; in assay [11] it was 0.329 (inactive); in the assay on XIP peptide (Xip251-270), 0.129.
For `Cc1ccccc1C(O)C1C=CC2C(=O)N(c3ccccc3)C(=O)C2N1Nc1ccccc1F` (centres undefined), the z-score in assay [1] is -0.954; in assay [2] it was -0.822 (inactive); in assay [3] it was -1.08 (inactive); in [5], 1.07 (inactive); in [6], 0.362 (inactive); in assay [7], -0.274 (inactive). For the same compound, the z-score in assay [8] is -0.542 (inactive); in [9], -1.01; in assay [12], 0.907; in assay [13] it was -2.9 (inactive); in [14], 1.27 (inactive); in assay [15], 1.11 (inactive). Also, the composite z-score in assay [4] was 0.115 (inactive); in assay [10], 0.202; in assay [11], 1.5 (inactive); in the assay on XIP peptide (Xip251-270) it was 0.646.
In the case of `COc1ccc([Si](C)(C)[C@H]2[C@H](CC(=O)N3Cc4ccccc4C[C@H]3CO)O[C@@]3(C(=O)N(Cc4cccc(N5C(=O)c6cccc7cccc5c67)c4)c4ccccc43)[C@@H]2C)cc1`, the z-score in [1] was -0.539; in [2], -0.563 (inactive); in assay [3], -2.76 (inactive); in [5], 1.49 (inactive); in assay [6], 1.95 (inactive); in assay [7], 0.643 (inactive). Further, the z-score in assay [8] is 0.209 (inactive); in assay [9], -2; in assay [12], -2.45; in assay [13], -2.56 (inactive); in assay [14], -0.887 (inactive); in assay [15] it was -0.153 (inactive). Moreover, the composite z-score in assay [4] is -1.88 (inactive); in assay [10] it was 0.0153; in assay [11] it was 0.14 (inactive); in the assay with XIP peptide (Xip251-270) it was 0.802.
On to `CO[C@H]1O[C@H](CO)[C@@H](OC(=O)Nc2ccc(C(F)(F)F)cc2)[C@H](OC(=O)Nc2ccccc2-c2ccccc2)[C@@H]1OC(=O)Nc1ccccc1-c1ccccc1`, for which the z-score in assay [1] is -0.889; in [2], 0.28 (inactive); in [3] it was -1.74 (inactive); in assay [5] it was 0.77 (inactive); in assay [6], 1.21 (inactive); in assay [7] it was -1 (inactive). Besides, the z-score in assay [8] was 0.0484 (inactive); in assay [9] it was -0.94; in [12], -2.28; in assay [13], -4.13 (inactive); in [14] it was 0.206 (inactive); in [15], 0.0324 (inactive). The composite z-score in assay [4] was 0.0823 (inactive); in assay [10], -0.184; in [11], 1.39 (inactive); in the assay with XIP peptide (Xip251-270) it was 0.827.
As to `COC(=O)[C@@]1(Cc2ccc(F)cc2)[C@H]2c3cc(C(=O)N(C)C)n(CCO)c3C[C@H]2CN1C(=O)c1ccccc1`, the z-score in assay [1] was -0.359; in assay [2], -0.092 (inactive); in [3], -0.438 (inactive); in [5], 0.865 (inactive); in assay [6], -0.251 (inactive); in assay [7], -0.356 (inactive). In addition, the z-score was -0.0099 (inactive) in assay [8]; -0.0323 in assay [9]; 0.196 in assay [12]; -4.71 (inactive) in assay [13]; -0.0514 (inactive) in [14]; 0.138 (inactive) in [15]. Also, the composite z-score is -0.844 (inactive) in assay [4], 0.49 in [10], 1.79 (inactive) in assay [11] and 0.39 with XIP peptide (Xip251-270).
For the compound `COc1ccc([Si](C)(C)[C@H]2[C@H](CCn3cc([C@H](O)c4ccccc4)nn3)O[C@@]3(C(=O)N(C)c4c(Br)cc(C)cc43)[C@@H]2C)cc1`, the z-score is -2.69 in [1]; -0.691 (inactive) in [2]; -3.29 (inactive) in assay [3]; 1.03 (inactive) in assay [5]; 1.01 (inactive) in assay [6]; 0.566 (inactive) in assay [7]. The z-score was 0.132 (inactive) in assay [8]; -5.5 in [9]; -2.41 in [12]; -2.54 (inactive) in assay [13]; -0.66 (inactive) in assay [14]; -0.0953 (inactive) in [15]. Besides, the composite z-score in [4] is 1.19 (inactive); in assay [10], 0.0512; in assay [11], 0.424 (inactive); with XIP peptide (Xip251-270) it was 0.586.
As to `C=C(COC)/C(=C/C[C@@H](OC(C)=O)c1ccccc1OCCO)c1cc(C(=O)OC)ccc1OC`, the z-score is -0.0418 in assay [1]; 0.487 (inactive) in assay [2]; -0.705 (inactive) in [3]; 0.543 (inactive) in assay [5]; 0.759 (inactive) in assay [6]; 0.013 (inactive) in [7]. Also, the z-score is -0.199 (inactive) in assay [8]; -0.316 in assay [9]; -2.76 in [12]; -4.47 (inactive) in assay [13]; -0.503 (inactive) in [14]; 0.169 (inactive) in assay [15]. The composite z-score was -0.069 (inactive) in assay [4], -0.0279 in assay [10], -0.0801 (inactive) in assay [11] and 0.587 in the assay with XIP peptide (Xip251-270).
Regarding `C=CCC(OC(C)=O)[C@@H]1[C@@H](N(Cc2cc3ccccc3o2)C(=O)Cc2ccc(OC)cc2)c2cc(OCCCO)ccc2N1C(=O)Cc1ccc(OC)cc1` (some centres undefined), the z-score was -1.28 in assay [1]; -1.01 (inactive) in [2]; -0.0297 (inactive) in assay [3]; 0.198 (inactive) in [5]; -0.133 (inactive) in assay [6]; -0.184 (inactive) in [7]. Besides, the z-score is -0.578 (inactive) in assay [8]; -0.561 in [9]; -1.96 in assay [12]; -2.81 (inactive) in assay [13]; 0.954 (inactive) in assay [14]; 0.799 (inactive) in assay [15]. For the same compound, the composite z-score in assay [4] is 0.707 (inactive); in assay [10], 0.0345; in assay [11] it was 0.394 (inactive); with XIP peptide (Xip251-270), -0.503.
Consider `O=C1C2C=CC(C(O)C(c3ccccc3)c3ccccc3)N(Nc3ccccc3)C2C(=O)N1c1ccccc1` (centres undefined), for which the z-score is 0.9 in assay [1]; -0.659 (inactive) in [2]; -1.05 (inactive) in assay [3]; 1.26 (inactive) in assay [5]; 0.347 (inactive) in [6]; -0.615 (inactive) in assay [7]. In addition, the z-score in assay [8] was -0.0085 (inactive); in [9], -0.403; in assay [12], -0.28; in assay [13] it was -1.33 (inactive); in assay [14], -0.571 (inactive); in assay [15] it was -0.706 (inactive). Besides, the composite z-score was 1.09 (inactive) in assay [4], 0.34 in [10], 2.35 (inactive) in assay [11] and 0.722 in the assay with XIP peptide (Xip251-270).
